# About 14,000 (4.5%) of roughly 310,000 compounds showed an effect of 50% or more. Effects have a minus sign here. The sample as a whole holds a higher share of strong results than the screen did.
# Target: human ether-à-go-go-related gene (hERG) potassium channel (human, UniProt Q12809)
# Assay: primary screen, population patch clamp on CHO cells stably expressing hERG; higher = less effect of the substance
# 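Also: peak tail current of the secondary pulse compared with the same well before compound.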
# Chain of human ether-à-go-go-related gene (hERG) potassium channel (Q12809 whole entry, looked up): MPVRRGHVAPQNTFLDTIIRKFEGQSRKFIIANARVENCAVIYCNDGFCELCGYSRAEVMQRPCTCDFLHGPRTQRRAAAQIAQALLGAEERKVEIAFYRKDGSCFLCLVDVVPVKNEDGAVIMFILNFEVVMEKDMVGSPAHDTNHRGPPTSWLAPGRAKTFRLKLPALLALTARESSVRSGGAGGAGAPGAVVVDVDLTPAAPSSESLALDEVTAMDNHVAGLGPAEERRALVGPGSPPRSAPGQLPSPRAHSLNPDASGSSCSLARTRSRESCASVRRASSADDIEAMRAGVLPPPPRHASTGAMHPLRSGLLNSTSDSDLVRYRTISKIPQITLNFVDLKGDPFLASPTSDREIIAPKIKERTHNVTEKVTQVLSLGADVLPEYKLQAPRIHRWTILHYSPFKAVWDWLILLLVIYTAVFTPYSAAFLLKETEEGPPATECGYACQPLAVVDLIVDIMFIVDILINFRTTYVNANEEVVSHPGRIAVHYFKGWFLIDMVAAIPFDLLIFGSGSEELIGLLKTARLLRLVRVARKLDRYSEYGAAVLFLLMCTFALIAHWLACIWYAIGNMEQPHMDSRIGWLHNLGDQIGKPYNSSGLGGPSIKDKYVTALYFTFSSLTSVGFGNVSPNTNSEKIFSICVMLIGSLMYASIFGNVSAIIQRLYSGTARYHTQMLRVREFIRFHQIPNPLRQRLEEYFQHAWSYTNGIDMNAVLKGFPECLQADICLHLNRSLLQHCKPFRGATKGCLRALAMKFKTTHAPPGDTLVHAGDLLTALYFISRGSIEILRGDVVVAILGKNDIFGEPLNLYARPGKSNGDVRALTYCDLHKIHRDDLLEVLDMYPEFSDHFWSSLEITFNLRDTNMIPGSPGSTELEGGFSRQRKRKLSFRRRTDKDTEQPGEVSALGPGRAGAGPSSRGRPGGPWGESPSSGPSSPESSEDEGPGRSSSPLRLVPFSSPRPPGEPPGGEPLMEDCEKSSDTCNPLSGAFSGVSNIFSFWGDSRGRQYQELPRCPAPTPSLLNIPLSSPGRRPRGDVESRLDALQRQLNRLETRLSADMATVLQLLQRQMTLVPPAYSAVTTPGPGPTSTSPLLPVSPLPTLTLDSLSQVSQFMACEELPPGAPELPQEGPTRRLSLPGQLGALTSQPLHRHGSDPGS
row,SMILES,"hERG current change (%, negative = inhibition) at 10uM"
1,O=C(N/C(=C\c1ccc([N+](=O)[O-])cc1)C(=O)N1CCCCC1)c1ccccc1Br,-59.4%
2,COc1cc(C#N)ccc1OCC(=O)NCCC1=CCCCC1,-13.2%
3,O=S(=O)(c1ccc(Cl)cc1)N1CCN(Cc2c[nH]c3ccccc23)CC1,-18.8%
4,Cc1cc(N2CCN(Cc3ccc4c(c3)OCO4)CC2)n2ncnc2n1,7.64%
5,COc1ccc(-n2nc3c(N4CCC(C(=O)N5CCC(C)CC5)CC4)nnc(C)c3c2C)cc1,-46.3%
6,NC(=O)CCCn1c(C(=O)c2ccc(Cl)cc2)c2ccc(C(F)(F)F)cc2[n+]1[O-],-77.9%
7,CCc1ccc2[nH]c(=O)c(C(c3nnnn3CC3CCCO3)N3CCCc4ccccc43)cc2c1 (centres unmarked),19.8%
8,O=C1NC(=O)C(CCc2ccncc2)(CCc2ccncc2)C(=O)N1C1CCCCC1,-75.3%
9,Cc1csc(SCC(=O)Nc2cccc3nsnc23)n1,-14.8%
10,COc1cc(C)cc2oc(=O)c(CC(=O)N3CCN(C(=O)C4COc5ccccc5O4)CC3)c(C)c12 (centres unmarked),-53.9%
11,CCCc1cc(NCC2CCCO2)n2c(nc3ccccc32)c1C#N (centres unmarked),-66.5%
12,O=C(CSc1nnc(-c2ccccc2)n1-c1ccccc1)c1ccc[nH]1,16.4%
13,Cc1ccc2c(c1)nnn2C1CCN(CC(=O)NCCc2ccccc2)CC1,-50.4%
14,CSc1c(CC(=O)Nc2ccccc2Cl)n(Cc2ccccc2)c2ccccc12,8.86%
15,COc1ccc(N2CCN(C(=O)C3CC(=O)N(c4ccc(C)cc4)C3)CC2)cc1 (centres unmarked),-35.1%
16,C/C(Cl)=C/Cn1c(SCCN2CCOCC2)nc2c1c(=O)[nH]c(=O)n2C,-64.6%
17,CCc1cccc(NC(=O)CCS(=O)(=O)c2cc3c(cc2C)NC(=O)CO3)c1,-14.1%
18,c1cn(CCCNc2ncnc3nc[nH]c23)cn1,8.93%
19,O=C(c1ccccc1Cl)N1CCC(c2nc3c(nnn3Cc3ccco3)c(=O)[nH]2)CC1,-22.1%
20,CCS(=O)(=O)N1CCN(c2ncnc3sc(C)c(C)c23)CC1,-53.7%
21,O=C(O)C(O)C(O)C(=O)O.O=C(c1ccc(F)cc1)C1CCN(CCn2c(=O)[nH]c3ccccc3c2=O)CC1,-51.8%
22,NC(N)=N/N=C/c1ccc(N(c2ccccc2)c2ccccc2)cc1.O=[N+]([O-])O,-50.8%

row,SMILES,"hERG current change (%, negative = inhibition) at 10uM"
1,Cc1ccc(N2C(=O)N(CC(=O)Nc3cccc(Cl)c3)C(=O)C2C)cc1 (centres unmarked),-14.9%
2,CSc1ccc(/C=C2\C(=N)N3N=C(CC(=O)N4CCOCC4)SC3=NC2=O)cc1,14.2%
3,CN1CCCN(C(=O)COc2cccc(C(F)(F)F)c2)CC1,-0.603%
4,O=C(c1ccccc1F)N1CCN(c2ccc([N+](=O)[O-])c3cccnc23)CC1,-65.5%
5,COC(=O)C1CCN(Cc2cc(=O)oc3cc(OC)ccc23)CC1,-17.8%
6,Cc1nn(C)c(C(=O)Nc2ccc(S(=O)(=O)NC34CC5CC(CC(C5)C3)C4)cc2)c1Br,9.77%
7,Clc1cccc(NCc2nnc(SCc3ccccc3)o2)c1,3.21%
8,CCN(CC)c1ccc(/C=C(/C#N)C(=O)NCc2ccccc2)o1,2.6%
9,C/C(=N\NC(=O)c1cccc(S(=O)(=O)N2CCOCC2)c1)c1ccc(O)cc1,11.4%
10,Cc1nn(S(=O)(=O)c2cccc([N+](=O)[O-])c2)c(C)c1Br,10.7%
11,Cc1cccc(-n2c3nc(=O)[nH]c(=O)c-3cc3cc([N+](=O)[O-])ccc32)c1,-35.1%
12,Cc1cccc(NC(=O)CN2C(=O)c3ccccc3C2=O)c1C,0.742%
13,COc1ccc(NC2C=CS(=O)(=O)C2)cc1 (centres unmarked),0.937%
14,CCN(CC)CC(=O)NN(Cc1ccccc1)c1ccccc1.O=C(O)C(=O)O,-73.6%
15,c1ccc2c(c1)CC1(CCCC1)n1nnnc1-2,-19.4%
16,CCCCn1c(N)c(N(Cc2ccccc2OC)C(=O)c2cc(=O)[nH]c3ccccc23)c(=O)[nH]c1=O,17.1%
17,CSc1ccc(C(=O)N2CCc3ccc(NC(=O)c4ccccn4)cc3C2)cc1,-4.13%
18,COc1ccc(CNC2CCSc3ccccc32)cc1OC.O=C(O)C(=O)O (centres unmarked),9.97%
19,COCCn1c(SCC(=O)N2CCCC2)nnc1-c1ccco1,18.6%
20,CCCCN=C1SC(C(=O)Nc2sc3c(c2C(=O)OC)CCC3)C(N)=C1C(=O)N1CCOCC1 (centres unmarked),-1.11%
21,CC(=O)NCCNc1nc2c(-c3cccc(C)c3)nnn2c2ccccc12,12.8%
22,CCN(C1CCCCC1)S(=O)(=O)c1ccc(C(=O)O)cc1,6.74%

row,SMILES,"hERG current change (%, negative = inhibition) at 10uM"
1,COc1ccccc1C(=O)N/C(=C/c1ccc(Br)cc1)C(=O)N1CCCC1,-48.9%
2,CC1CCCN(CC(O)COC(c2ccccc2)c2ccccc2)C1 (centres unmarked),-65%
3,Cc1cc(C)nc(/N=C2\NC(=O)CC(C(=O)O)N2CCc2c[nH]c3ccccc23)n1 (centres unmarked),12.8%
4,CCN(CC)CCN(Cc1cc2cc(C)ccc2[nH]c1=O)C(=S)NCc1ccco1,-43.4%
5,Brc1cccc(CNCCc2ccc3c(c2)OCO3)c1.O=C(O)C(=O)O,-24.9%
6,COc1ccc(N=C2SCC(c3ccc([N+](=O)[O-])cc3)=NN2CCO)cc1,-53.1%
7,Cc1cc(C)n(-c2cc(C(C)(C)C)nc3c(-c4ccccc4)cnn23)n1,14.6%
8,CC(=O)c1ccc(N2C(=O)C3C4C=CC(CC4)C3C2=O)cc1 (centres unmarked),13.6%
9,Cc1ccc(-n2c(O)c(/C=N/c3ncc(Br)cc3Br)c(=O)[nH]c2=O)cc1,2.79%
10,O=C(NCCCN1CCOCC1)/C(=C/c1ccco1)NC(=O)c1ccccc1,1.44%
11,CCOC(=O)c1ccccc1NC(=S)N1CC(C)CC(C)C1 (centres unmarked),-7.45%
12,CCC(=O)N1c2ccc(S(=O)(=O)NCCc3ccc(OC)c(OC)c3)cc2CC1C (centres unmarked),10.3%
13,CC1CCN(CCOCCSc2ccc(Cl)cc2)CC1.O=C(O)C(=O)O,-72.1%
14,Cc1ccc(C)c(Cn2c(=O)c3c(nc4n3CCN4Cc3ccco3)n(C)c2=O)c1,-3.76%
15,CCOc1ccccc1N1CCN(C(=O)CNC(=O)c2sc3ccccc3c2Cl)CC1,17.4%
16,COc1cc(NC(=O)c2ccc(Cl)cc2)c(Cl)cc1NC(=O)c1cccnc1,1.74%
17,COc1ccc(OC)c(NC(=O)CN2CCC(NC(=O)c3ccccc3C)CC2)c1,-12.3%
18,CCn1c(SCC(=O)Nc2c(C#N)cnn2-c2ccccc2)nnc1-c1cccs1,-13.6%
19,Cc1csc(NC(=O)c2ccc(C)c([N+](=O)[O-])c2)n1,-41.6%
20,O=C(Cc1ccccc1)NNC(=O)c1ccccc1C(=O)O,-5.66%
21,CC(=O)c1cccc(NC(=O)CSc2nc(=O)n(CCN3CCOCC3)c3c2CCC3)c1,-17.6%
22,CCn1c(SCC(=O)Nc2c(C)n(C)n(-c3ccccc3)c2=O)nc2c1c(=O)n(C)c(=O)n2C,18.2%

row,SMILES,"hERG current change (%, negative = inhibition) at 10uM"
1,CC(C)Oc1ccc(CN2CCC(n3nccc3NC(=O)c3cccnc3)CC2)cc1,-70.4%
2,CCCCN(C)C(=O)c1nc2ccccn2c1CNCCCn1nnc2ccccc21,-38%
3,C=CCOc1ccccc1CNCc1cccnc1.Cl,12.6%
4,CCCc1cc(N2CCCC(C(=O)NCC)C2)n2ncnc2n1 (centres unmarked),-27.3%
5,Cc1onc(-c2ccccc2)c1C(=O)OCc1nnc(-c2ccc([N+](=O)[O-])cc2)o1,-71.5%
6,COc1ccc(C2Nc3ccccc3C(=O)N2Cc2ccco2)cc1CN1C(=O)c2ccccc2C1=O (centres unmarked),-20.7%
7,CC(C)c1cc(NCCCN2CCOCC2)n2c(nc3ccccc32)c1C#N,-79.9%
8,Cc1ccc(NC(=O)COC(=O)CCc2ccc(S(=O)(=O)N3CCOCC3)cc2)cc1F,-11%
9,CCN(Cc1ccccc1)c1ccc(/C=N/N=C(N)N)cc1,-25%
10,CN1CCN(Cc2nc3ccccc3c(=O)n2Cc2nc(-c3ccc4ccccc4c3)cs2)CC1,-6.55%
11,CN(C)CCNc1ncnc2oc(-c3ccccc3)c(-c3ccccc3)c12,-60.7%
12,N/C(=N\O)c1ccccc1-n1cccc1,25.7%
13,CC(C)(C)NC(=O)NC(=O)CSc1ccc(S(=O)(=O)N2CCCCC2)cn1,-13.5%
14,CCOC(=O)c1cnn(CCOC(=O)c2ccccc2F)c1NC(=O)c1ccccc1F,-15.6%
15,Cc1nnc(SCc2ccccc2)n1CC1CCCO1 (centres unmarked),11.9%
16,Cc1cc([N+](=O)[O-])nn1CC(=O)N1CCN(Cc2ccccc2)CC1,-8.96%
17,CCCCN(C)CCNC(=O)c1cc2c(-c3ccccc3F)nn(C)c2s1,-48%
18,CCc1nc2c(n1O)CCc1nonc1-2,4.58%
19,Cc1cccc(NC(=O)C2(C)CC3c4ccccc4C2c2ccccc23)c1 (centres unmarked),9.5%
20,CCOc1ccccc1OCCN1CCC(Cc2ccccc2)CC1.O=C(O)C(=O)O,-67.4%
